Assay results taken from the supplement of paper PMC3545927.
The other results are listed elsewhere or left out. How many sequences the whole screen found active is unknown.

B1: HC944 (peptide)
chain: CAHIDAHFLSAGNASASA
B2: HC246 (peptide)
chain: CAGCSFSIFLAGNASASA
B3: HC2186 (peptide)
chain: CAEVMTSTWVAGNASASA
B4: HC827 (peptide)
chain: CALDQAETAGAGNASASA
B5: HC2356 (peptide)
chain: CAEVGCHRPSAGNASASA
B6: HC1375 (peptide)
chain: CAALVTPCAAAGNASASA
B7: HC1844 (peptide)
chain: CATIPCSGSWAGNASASA
B8: FS-1328 (peptide)
chain: CAGKSRRKRQAGNASASA
B9: FS-1084 (peptide)
chain: CASPSVRKRQAGNASASA
B10: DV1 (peptide)
chain: CAGKKRRPVKAGNASASA
B11: FS-516 (peptide)
chain: CAVSVRRKRQAGNASASA
B12: FS-1243 (peptide)
chain: CAPRLRRKRQAGNASASA
B13: FS-420 (peptide)
chain: CAFTSRFKRQAGNASASA
B14: HC47 (peptide)
chain: CATTPWSGSWAGNASASA
B15: HC2004 (peptide)
chain: CAVICCSMSYAGNASASA
B16: FS-231 (peptide)
chain: CAEKSRAKRQAGNASASA
B17: HC687 (peptide)
chain: CANQVEGEVQAGNASASA
B18: HC2313 (peptide)
chain: CARVPCHRPSAGNASASA
B19: FS-80 (peptide)
chain: CAQKVRPRRWAGNASASA
B20: FS-235 (peptide)
chain: CAFRNRNQRIAGNASASA
B21: FS-328 (peptide)
chain: CAFRVRSRRWAGNASASA
B22: FS-1605 (peptide)
chain: CAQKDRARRPAGNASASA
B23: FS-1393 (peptide)
chain: CARDVRSRRPAGNASASA
B24: HC1615 (peptide)
chain: CALRKLGVPPAGNASASA
B25: FS-2876 (peptide)
chain: CAPLKRSVSLAGNASASA
B26: FS-2477 (peptide)
chain: CAGLKRSVSRAGNASASA
B27: FS-2247 (peptide)
chain: CAKIKRSVSPAGNASASA
B28: HC1320 (peptide)
chain: CAPKSPPVPPAGNASASA
B29: FS-2540 (peptide)
chain: CAKAKRSVPPAGNASASA
B30: HC365 (peptide)
chain: CAQNVQLINTAGNASASA
B31: HC2312 (peptide)
chain: CAEVPCHRPSAGNASASA
B32: FS-247 (peptide)
chain: CAHAYRPGRRAGNASASA
B33: HC722 (peptide)
chain: CACTCGSSDLAGNASASA
B34: FS-1531 (peptide)
chain: CAHAYRHRRLAGNASASA
B35: FS-154 (peptide)
chain: CAALCRHRRLAGNASASA
B36: HC1172 (peptide)
chain: CAGIMHTRCHAGNASASA
B37: FS-119 (peptide)
chain: CACPRRAKRRAGNASASA
B38: FS-2132 (peptide)
chain: CARATRKIGIAGNASASA
B39: FS-2891 (peptide)
chain: CARASRGGGGAGNASASA
B40: FS-2893 (peptide)
chain: CARASRSIRIAGNASASA
B41: FS-1559 (peptide)
chain: CARASRNKRPAGNASASA
B42: FS-1477 (peptide)
chain: CARASRAKRRAGNASASA
B43: HC2374 (peptide)
chain: CAEVPCHKPSAGNASASA
B44: HC1807 (peptide)
chain: CADFMEECSQAGNASASA

Target: furin, P09958
Assay: furin cleavage Z-score vs untreated control; higher = more cleavage, active = 3.5 or more, inactive = 1 or less, 8 variable residues between constant flanks
How it was run: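 Sequencing of released DNA, tagged with adapters by PCR, gave read counts used as abundance. That DNA was freed when purified furin cut N-terminally bead-bound 8-mer peptides fused to a cDNA oligonucleotide, in 0.01 ml reactions at 1:10 enzyme:substrate in 50 mM HEPES pH 7.5 with CaCl2 and NaCl, lasting 7.5, 15 or 30 min. The cleavage Z-score was the lowess-adjusted log count versus furin-free reactions, scaled by median absolute deviation.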

Sequence of furin, P09958 (P09958 whole entry): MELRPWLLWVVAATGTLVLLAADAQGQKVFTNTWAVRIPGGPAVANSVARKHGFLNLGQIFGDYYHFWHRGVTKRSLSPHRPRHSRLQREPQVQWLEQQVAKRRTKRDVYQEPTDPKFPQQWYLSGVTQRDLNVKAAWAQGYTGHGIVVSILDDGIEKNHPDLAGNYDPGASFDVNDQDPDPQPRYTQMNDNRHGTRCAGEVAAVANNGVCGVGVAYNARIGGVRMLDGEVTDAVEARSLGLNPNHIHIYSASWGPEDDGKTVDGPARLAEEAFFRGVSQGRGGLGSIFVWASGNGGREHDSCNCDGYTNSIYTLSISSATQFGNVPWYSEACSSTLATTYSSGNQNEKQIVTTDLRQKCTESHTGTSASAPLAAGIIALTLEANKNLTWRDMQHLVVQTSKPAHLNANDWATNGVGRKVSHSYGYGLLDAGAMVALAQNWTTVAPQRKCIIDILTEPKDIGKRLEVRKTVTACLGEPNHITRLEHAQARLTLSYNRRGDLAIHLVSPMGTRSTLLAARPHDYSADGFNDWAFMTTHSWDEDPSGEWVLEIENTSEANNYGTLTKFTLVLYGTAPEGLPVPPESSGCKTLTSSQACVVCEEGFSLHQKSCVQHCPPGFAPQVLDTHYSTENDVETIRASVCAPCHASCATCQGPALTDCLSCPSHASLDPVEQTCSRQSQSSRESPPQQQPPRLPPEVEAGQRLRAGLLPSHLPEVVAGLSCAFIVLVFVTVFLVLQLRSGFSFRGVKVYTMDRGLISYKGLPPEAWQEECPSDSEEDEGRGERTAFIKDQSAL

Sequence	furin cleavage Z-score (7.5 min)	furin cleavage Z-score (15 min)	furin cleavage Z-score (30 min)
B1	-0.528 (inactive)	-1.68 (inactive)	-0.674 (inactive)
B2	-1.55 (inactive)	-1.86 (inactive)	0.305 (inactive)
B3	-0.944 (inactive)	-0.894 (inactive)	-0.0736 (inactive)
B4	0.305 (inactive)	0.588 (inactive)	0.353 (inactive)
B5	0.279 (inactive)	0.829 (inactive)	0.483 (inactive)
B6	-0.826 (inactive)	-0.333 (inactive)	-1.48 (inactive)
B7	-0.402 (inactive)	-1.52 (inactive)	-0.285 (inactive)
B8	11.6 (active)	12.5 (active)	8.34 (active)
B9	1.65	1.54	0.547 (inactive)
B10	0.52 (inactive)	1.23	0.39 (inactive)
B11	11.2 (active)	12.2 (active)	9.86 (active)
B12	10.3 (active)	9.75 (active)	8.73 (active)
B13	10.7 (active)	10.3 (active)	8.02 (active)
B14	-0.899 (inactive)	-0.0349 (inactive)	-1.02 (inactive)
B15	-1.33 (inactive)	-0.628 (inactive)	0.99 (inactive)
B16	9.72 (active)	8.1 (active)	6.51 (active)
B17	-1.48 (inactive)	-0.19 (inactive)	-1.34 (inactive)
B18	-0.0296 (inactive)	0.363 (inactive)	-0.117 (inactive)
B19	9.9 (active)	11.7 (active)	9.5 (active)
B20	-0.28 (inactive)	-1.55 (inactive)	0.794 (inactive)
B21	8.66 (active)	9.61 (active)	9.2 (active)
B22	0.51 (inactive)	-1.09 (inactive)	0.363 (inactive)

Sequence	furin cleavage Z-score (7.5 min)	furin cleavage Z-score (15 min)	furin cleavage Z-score (30 min)
B23	0.0934 (inactive)	0.513 (inactive)	0.621 (inactive)
B24	0.313 (inactive)	0.845 (inactive)	0.629 (inactive)
B25	0.317 (inactive)	2.22	2.88
B26	-0.266 (inactive)	-1.67 (inactive)	0.712 (inactive)
B27	4.13 (active)	3.63 (active)	4.32 (active)
B28	-0.644 (inactive)	0.94 (inactive)	-0.0681 (inactive)
B29	9.65 (active)	9.24 (active)	7.46 (active)
B30	-0.00687 (inactive)	0.24 (inactive)	0.289 (inactive)
B31	0.893 (inactive)	0.385 (inactive)	0.669 (inactive)
B32	-0.291 (inactive)	-0.643 (inactive)	1.65
B33	-1.16 (inactive)	-3.51 (inactive)	-0.486 (inactive)
B34	0.687 (inactive)	2.16	3.53 (active)
B35	4.73 (active)	5.6 (active)	6.55 (active)
B36	1.75	2.22	0.438 (inactive)
B37	4.82 (active)	4.82 (active)	5.05 (active)
B38	-0.496 (inactive)	-1.56 (inactive)	-0.101 (inactive)
B39	-0.8 (inactive)	-0.464 (inactive)	-0.232 (inactive)
B40	3.6 (active)	6.75 (active)	7.27 (active)
B41	0.256 (inactive)	-0.194 (inactive)	0.132 (inactive)
B42	11.9 (active)	12.4 (active)	8.04 (active)
B43	0.115 (inactive)	1	-0.202 (inactive)
B44	0.00727 (inactive)	-0.301 (inactive)	-1.48 (inactive)
